Assay results reported in PubChem BioAssay AID1159580 (chemical genetic matrix, 2015).
Several values for one entry are separate records, joined by “and”; a condition that tells them apart may be missing. Equal entries are not always repeated. Out of some 5,500 compounds screened, about 2,000 (36%) were called active. Roughly 18% stayed inconclusive and do not appear here. Rule as the data show it: active = normalized growth mostly below about 0.91 (no sharp cut-off); inconclusive = no clear call, values can overlap the other calls; inactive = mostly above about 0.92. The list shows a part of the results.

Assay: chemical genetic growth profiling, strain panel (AID 1159580);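 also: tested at 20 µM; growth read once vehicle control cultures reached saturation at 30 °C; 1 = growth at the plate median or of vehicle wells; lower values mean less growth of the strain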
Conditions: growth OD

Measured: normalized growth

C[N+](C)(C)CCCCCC[N+](C)(C)C
inactive: S. cerevisiae deletion strains, locus YAL013W, strain DEP1, hits give low values 1.01 | S. cerevisiae deletion strains, locus YAL040C, strain CLN3, hits give low values 0.978 and 0.988 | S. cerevisiae deletion strains, locus YBR021W, strain FUR4, hits give low values 0.997 | S. cerevisiae deletion strains, locus YBR229C, strain ROT2, hits give low values 0.995 | S. cerevisiae deletion strains, locus YCL029C, strain bik1, hits give low values 0.988 | S. cerevisiae deletion strains, locus YCL061C, strain MRC1 (second series), hits give low values 1.01 and 1 | S. cerevisiae deletion strains, locus YDL035C, strain GPR1, hits give low values 1 | S. cerevisiae deletion strains, locus YDL074C, strain BRE1, hits give low values 1.07 | S. cerevisiae deletion strains, locus YDL101C, strain DUN1, hits give low values 0.993 | S. cerevisiae deletion strains, locus YDL134C, strain PPH21, hits give low values 0.98 | S. cerevisiae deletion strains, locus YDL185W, strain tfp1, hits give low values 0.984 | S. cerevisiae deletion strains, locus YDL192W, strain arf1, hits give low values 0.98 | S. cerevisiae deletion strains, locus YDR101C, strain arx1, hits give low values 1.03 | S. cerevisiae deletion strains, locus YDR150W, strain NUM1, hits give low values 1 and 0.998 | S. cerevisiae deletion strains, locus YDR162C, strain NBP2, hits give low values 0.985 | S. cerevisiae deletion strains, locus YDR318W, strain mcm21, hits give low values 0.984 | S. cerevisiae deletion strains, locus YDR363W, strain ESC2, hits give low values 1.01 and 0.998 | S. cerevisiae deletion strains, locus YDR388W, hits give low values 0.982 | S. cerevisiae deletion strains, locus YDR502C, strain sam2, hits give low values 0.985 | S. cerevisiae deletion strains, locus YEL061C, strain CIN8, hits give low values 0.993 | S. cerevisiae deletion strains, locus YER002W, strain NOP16, hits give low values 1.03 and 1 | S. cerevisiae deletion strains, locus YER110C, hits give low values 0.979 | S. cerevisiae deletion strains, locus YER155C, strain BEM2, hits give low values 0.998 | S. cerevisiae deletion strains, locus YER167W, strain BCK2, hits give low values 0.994 | S. cerevisiae deletion strains, locus YGL078C, strain dbp3, hits give low values 0.981 | S. cerevisiae deletion strains, locus YGL086W, strain mad1, hits give low values 1.02 | S. cerevisiae deletion strains, locus YGL248W, strain PDE1, hits give low values 1 | S. cerevisiae deletion strains, locus YGR078C, strain PAC10, hits give low values 1.03 and 0.99 | S. cerevisiae deletion strains, locus YGR135W, strain pre9, hits give low values 0.95 | S. cerevisiae deletion strains, locus YGR229C, strain SMI1, hits give low values 0.99 | S. cerevisiae deletion strains, locus YGR252W, strain gcn5, hits give low values 0.948 | S. cerevisiae deletion strains, locus YHR030C, strain SLT2, hits give low values 0.987 and 1.05 | S. cerevisiae deletion strains, locus YHR079C, strain IRE1 (second series), hits give low values 0.993 | S. cerevisiae deletion strains, locus YHR079C, strain IRE1, hits give low values 1.04 | S. cerevisiae deletion strains, locus YHR094C, strain hxt1, hits give low values 0.987 | S. cerevisiae deletion strains, locus YHR129C, strain ARP1, hits give low values 0.988 | S. cerevisiae deletion strains, locus YHR200W, strain rpn10, hits give low values 0.989 | S. cerevisiae deletion strains, locus YIL066C, strain RNR3, hits give low values 0.994 | S. cerevisiae deletion strains, locus YIL073C, strain SPO22, hits give low values 0.953 | S. cerevisiae deletion strains, locus YIL125W, strain kgd1, hits give low values 1 | S. cerevisiae deletion strains, locus YIR030C, strain dcg1, hits give low values 0.985 | S. cerevisiae deletion strains, locus YJL095W, strain BCK1, hits give low values 1 and 1.05 | S. cerevisiae deletion strains, locus YJL134W, strain LCB3, hits give low values 0.989 | S. cerevisiae deletion strains, locus YJL168C, strain set2, hits give low values 1 | S. cerevisiae deletion strains, locus YJL187C, strain SWE1 (second series), hits give low values 0.999 | S. cerevisiae deletion strains, locus YJR043C, strain POL32, hits give low values 1 | S. cerevisiae deletion strains, locus YJR066W, strain TOR1, hits give low values 0.96 | S. cerevisiae deletion strains, locus YJR075W, strain HOC1, hits give low values 0.998 and 1.01 | S. cerevisiae deletion strains, locus YKL009W, strain mrt4, hits give low values 0.99 | S. cerevisiae deletion strains, locus YKL068W, hits give low values 0.988 | S. cerevisiae deletion strains, locus YKL085W, strain MDH1 (second series), hits give low values 0.998 | S. cerevisiae deletion strains, locus YKL085W, strain MDH1, hits give low values 0.998 | S. cerevisiae deletion strains, locus YKL190W, strain CNB1, hits give low values 1.01 | S. cerevisiae deletion strains, locus YKR001C, strain vps1, hits give low values 1 | S. cerevisiae deletion strains, locus YLR039C, strain RIC1, hits give low values 1 | S. cerevisiae deletion strains, locus YLR058C, strain SHM2, hits give low values 0.987 | S. cerevisiae deletion strains, locus YLR102C, strain apc9, hits give low values 0.987 | S. cerevisiae deletion strains, locus YLR113W, strain HOG1, hits give low values 1.1 | S. cerevisiae deletion strains, locus YLR262C, strain YPT6, hits give low values 0.97 | S. cerevisiae deletion strains, locus YLR268W, strain sec22, hits give low values 0.99 | S. cerevisiae deletion strains, locus YLR330W, strain CHS5, hits give low values 0.99 | S. cerevisiae deletion strains, locus YLR342W, strain FKS1 (second series), hits give low values 0.976 | S. cerevisiae deletion strains, locus YLR371W, strain rom2, hits give low values 0.988 | S. cerevisiae deletion strains, locus YLR418C, strain cdc73, hits give low values 0.946 | S. cerevisiae deletion strains, locus YML016C, strain PPZ1, hits give low values 0.99 | S. cerevisiae deletion strains, locus YML032C, strain rad52, hits give low values 1 | S. cerevisiae deletion strains, locus YML124C, strain tub3, hits give low values 0.995 | S. cerevisiae deletion strains, locus YMR078C, strain ctf18, hits give low values 0.983 | S. cerevisiae deletion strains, locus YMR223W, strain ubp8, hits give low values 0.964 | S. cerevisiae deletion strains, locus YMR263W, strain SAP30, hits give low values 1.01 and 0.998 | S. cerevisiae deletion strains, locus YMR307W, strain GAS1, hits give low values 0.96 and 1.01 | S. cerevisiae deletion strains, locus YNL067W, strain RPL9B, hits give low values 1.01 | S. cerevisiae deletion strains, locus YNL128W, strain TEP1, hits give low values 0.992 and 1.01 | S. cerevisiae deletion strains, locus YNL153C, strain GIM3, hits give low values 1.03 and 1.01 | S. cerevisiae deletion strains, locus YNL175C, strain NOP13, hits give low values 0.99 and 1.02 | S. cerevisiae deletion strains, locus YNL183C, strain NPR1, hits give low values 1.01 | S. cerevisiae deletion strains, locus YNL197C, strain WHI3, hits give low values 0.999 and 1.02 | S. cerevisiae deletion strains, locus YNL224C, strain SQS1, hits give low values 0.994 and 1.04 | S. cerevisiae deletion strains, locus YNL233W, strain BNI4, hits give low values 1.01 | S. cerevisiae deletion strains, locus YNL250W, strain rad50, hits give low values 0.957 | S. cerevisiae deletion strains, locus YNL271C, strain bni1, hits give low values 0.984 | S. cerevisiae deletion strains, locus YNL298W, strain CLA4, hits give low values 0.981 | S. cerevisiae deletion strains, locus YNL307C, strain MCK1, hits give low values 0.985 | S. cerevisiae deletion strains, locus YNL322C, strain KRE1, hits give low values 0.998 and 0.995 | S. cerevisiae deletion strains, locus YNR052C, strain pop2, hits give low values 0.987 | S. cerevisiae deletion strains, locus YOL006C, strain TOP1, hits give low values 1.06 | S. cerevisiae deletion strains, locus YOL012C, strain htz1 1.51 | S. cerevisiae deletion strains, locus YOL147C, strain pex11, hits give low values 0.99 | S. cerevisiae deletion strains, locus YOR061W, strain CKA2, hits give low values 0.995 | S. cerevisiae deletion strains, locus YOR069W, strain VPS5, hits give low values 0.987 | S. cerevisiae deletion strains, locus YOR083W, strain WHI5 (second series), hits give low values 0.968 and 0.999 | S. cerevisiae deletion strains, locus YOR136W, strain idh2, hits give low values 0.994 | S. cerevisiae deletion strains, locus YOR144C, strain elg1, hits give low values 0.993 | S. cerevisiae deletion strains, locus YOR184W, strain ser1, hits give low values 0.988 | S. cerevisiae deletion strains, locus YOR231W, strain MKK1, hits give low values 1.09 | S. cerevisiae deletion strains, locus YOR316C, strain cot1, hits give low values 0.988 | S. cerevisiae deletion strains, locus YPL055C, strain LGE1, hits give low values 1.04 | S. cerevisiae deletion strains, locus YPL256C, strain CLN2, hits give low values 1.05 | S. cerevisiae deletion strains, locus YPR119W, strain clb2, hits give low values 0.997 | S. cerevisiae deletion strains, locus YPR141C, strain kar3, hits give low values 0.98 | S. cerevisiae deletion strains, locus YPR163C, strain tif3, hits give low values 1.01 | S. cerevisiae deletion strains, locus YPR167C, strain met16, hits give low values 0.983 | S. cerevisiae deletion strains, strain wtn01, hits give low values 0.982 | S. cerevisiae strains, strain wild type, hits give low values 0.995
